# TWEAK-Fn14 inh = inhibitors of TWEAK-Fn14 interaction signaling | TWEAK-stimulated Fn14 reporter cells, luciferase luminescence, 8 h | inhibition, % at 10 µM | 360,000 tested, 2% active | AID 1159606; in the data active means inhibition above about 50%
# Peg3 prom inh = reduces Peg3 promoter-driven luciferase expression in HeLa. HeLa PEG-Prom luciferase reporter, luminescence, overnight. inhibition, % at 20 µM. 360,000 tested, 1.7% active. AID 588405;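 active means inhibition of at least 50% at 20 µM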
# HIF-2a inh = inhibitors of HIF-2a; 786-0 RCC cells HIF-2a reporter, luciferase luminescence, overnight; inhibition, % at 18.8 µM; 360,000 tested, 0.72% active;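 active means inhibition of the luminescence signal of 40% or more relative to plate controls, in a single-dose primary screen at 18.75 µM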
# CF NFkB block = inhibitors of cystic fibrosis induced NF-kB; KKLEB NF-kB-GFP reporter, PAF-induced, GFP fluorescence overnight; inhibition, % at 5 µM; 360,000 tested, 0.86% active;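 active means at least 50% inhibition at 5 µM, scaled per plate between neutral and stimulator controls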;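 further: PAF is a Pseudomonas aeruginosa culture filtrate used as stimulus; plate controls were PAF-stimulated DMSO wells for no effect and unstimulated DMSO wells for full effect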
# KKLEB cytotox = counter-screen for CF NF-kB inhibitors: cytotoxicity; KKLEB CF airway cells viability, ATPlite luminescence, overnight; active compounds read low; cells stimulated with P. aeruginosa culture filtrate; activity change (cytotoxicity), % at 5 µM; 360,000 tested, 0.36% active; AID 602141;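 active means corrected activity change at or below -50% at 5 µM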
# TROY NFkB inh = blocks TROY-dependent signaling in reporter cells; 360,000 tested, 0.98% active; inhibition, % at 10 µM; Q293 LMP1-TROYcd NF-kB luciferase reporter, 4 h;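 active means compounds whose plate-normalised and pattern-corrected inhibition of the luciferase reporter signal at the single screening dose is 50% or more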
# * marks the source's active call; other numbers are inactive results; . = no result given. Sampled rows, rich in hits. Any-hit rate of the full collection: about 3.9%.
SMILES,TWEAK-Fn14 inh,Peg3 prom inh,HIF-2a inh,CF NFkB block,KKLEB cytotox,TROY NFkB inh
CN(C)c1ccc(N=Nc2cccc(F)c2)cc1,52*,-281,-173,-36,-1,19
COCC1CCN(C(=O)c2cc(COc3ccc(F)cc3Cl)on2)C1 (configuration not stated),94*,-195,-224,-13,0,-47
Cc1onc(-c2ccccc2Cl)c1C(=O)Nc1nnc(-c2ccc(Cl)cc2Cl)s1,3,8,-7,18,5,27
COc1ccc(/C=N/NC(=S)Nc2cc(S(=O)(=O)N3CCOCC3)ccc2N2CCOCC2)cc1O,30,48,29,11,-14,2
COc1ccc(/C=C(\NC(=O)c2ccc(Cl)cc2)C(=O)NCCCN2CCOCC2)cc1OC,-1,2,6,-1,4,-2
Cc1cccc(C)c1NC(=O)C1(C)CSCC(=O)N1Cc1cccs1 (configuration not stated),.,.,12,.,.,.
CCN(CC)CCCNc1ncnc2scc(-c3ccc(F)cc3)c12,5,8,16,-5,-1,-48
Nc1ccc(C23CC4CC(CC(O)(C4)C2)C3)cc1,76*,9,4,7,9,74*
CNC(=O)c1sc(N2N=C3/C(=C/c4ccccc4)CCCC3C2c2ccccc2)nc1C (configuration not stated),58*,2,14,-2,-19,30
CCOC(=O)c1cc(C)sc1NC(=O)C(c1ccccc1)c1ccccc1,0,19,12,24,-21,-15
CC(Oc1ccc(F)cc1)C(=O)Nc1nc(-c2ccccn2)cs1 (configuration not stated),-94,55*,11,3,12,74*
N/C(=N\OC(=O)c1cc([N+](=O)[O-])ccc1Cl)c1cccnc1,-18,62*,-5,-2,4,-22
Oc1ccccc1C=Nc1cccc2ccccc12,69*,12,18,-4,-10,66*
Cc1c(C(=O)OCCOc2ccccc2)[nH]c2c1C(=O)CCC2,82*,-23,-40,0,-8,66*
COc1ccc(C#Cc2cccc(-c3nc(C(=O)NCCCN4CCOCC4)cc4c3[C@H](CCO)N(S(=O)C(C)(C)C)C4)c2)cc1OC (some centres not stated),-8,16,7,-53,-7,21
COc1ccc(C2c3c(-c4ccccc4O)n[nH]c3C(=O)N2Cc2ccco2)cc1OC (configuration not stated),-15,10,25,14,4,-6
CC(/C=C/c1cccc([N+](=O)[O-])c1)=N/NC(=O)c1cccnc1,1,-9,-3,-9,4,7
N#Cc1ccccc1CSc1ccc(-c2nc3ccccc3[nH]2)cn1,59*,-141,-266,-7,3,59*
Cc1onc(-c2c(F)cccc2Cl)c1C(=O)Nc1sc2c(c1C(N)=O)CCC2,44,52*,-3,-6,-4,19
O=C(Nc1nc2ccc(F)cc2s1)c1cccc(S(=O)(=O)N2CCc3ccccc32)c1,57*,-62,-96,-7,11,33
Cc1ccc(-c2noc(CCC(=O)NCC3CCCO3)n2)cc1 (configuration not stated),15,0,-9,8,-13,-26
CC(C)C(NC(=O)c1ccco1)C(=O)NCC(c1ccco1)N(C)C (configuration not stated),8,6,14,-7,-7,-1
NC(=S)N/N=C\c1c(OCc2ccccc2Cl)ccc2ccccc12,57*,17,-10,-9,12,22
CC1CCC(C(C)C)C(OC(=O)CSc2nccc(=O)[nH]2)C1 (configuration not stated),1,2,5,10,5,2
CC(C)c1cc(C(=O)NNC(=S)NC2CCCCC2)cs1,50*,-193,-217,-9,-7,49
SMILES,TWEAK-Fn14 inh,Peg3 prom inh,HIF-2a inh,CF NFkB block,KKLEB cytotox,TROY NFkB inh
c1ccc2c(-c3cccc4nccn34)cncc2c1,52*,3,19,32,-14,31
CC1CCCCC1NS(=O)(=O)c1ccc2c(c1)CCC(=O)N2 (configuration not stated),18,-8,3,0,21,-9
CC(=O)Nc1ccc(Sc2ncnc3scc(-c4ccccc4)c23)cc1,62*,10,31,42,-20,29
Cc1cccc(CCNC(=O)C2CC(O)CN2C(=O)Nc2ccccc2)c1 (configuration not stated),-22,-9,4,-23,4,10
N#CCCn1cc(CNCc2ccccc2)c(-c2cccc([N+](=O)[O-])c2)n1,10,9,4,2,2,5
Cn1ncc2c(N3CCN(c4ccc(Cl)c(Cl)c4)CC3)ncnc21,85*,100*,-71,42,-20,24
